The values that follow come from the supplement of paper PMC6555819.

What all share (assay): PBM binding z-score (relative to random genomic background probes); higher = stronger binding; sequences stand for … in GC…GCGATTGACAGCGTAGAATGAAGG
Assay [1] relates to RARb homodimer (NR concentration 270 nM). An outline of the steps:
(§1)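 Binding buffer was PBS pH 7.4 with 2% milk, 0.02% Triton X-100, 1 mM DTT, 0.2 mg/mL BSA and 0.4 mg/ml salmon testes DNA. In it, ligand-free nuclear receptor dimers were incubated 1 h on custom Agilent 4×180K protein-binding microarrays carrying double-stranded probes. Antibodies against each partner (one per run) detected binding, and z-scores were calculated against random background probes after regression normalization of scanned fluorescence.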

Assay [2] relates to RARg:RXRa (NR concentration 270 nM, RXRa partner concentration 90 nM). An outline of the steps:
as §1

The test system of assay [3] is RARg homodimer (NR concentration 270 nM). Summed up: as §1
The subject of assay [4] is RXRa DBDmut IVT, anti-RXR (DBD mutation: RXRa K156A/R161A, NR concentration 90 nM). An outline of the steps: as §1
Assay [5] concerns RXRa homodimer (NR concentration 180 nM). An outline of the steps:
as §1

The test system of assay [6] is THRa:RXRa (NR concentration 90 nM, RXRa partner concentration 90 nM). An outline of the steps:
as §1

For assay [7], the system named is THRa homodimer (NR concentration 90 nM). An outline of the steps:
as §1

Assay [8] deals with VDR homodimer (NR concentration 270 nM). An outline of the steps: as §1

As to CGAACGATGGCATGAGTTGATAGCAAATGCCGAT, the PBM binding z-score is -0.482 in assay [1]; -0.189 in assay [2]; -0.00968 in assay [3]; 0.0712 in assay [4]; 0.135 in assay [5]; -0.2 in assay [6]. Besides, the figures for the PBM binding z-score in assay [7] and in assay [8] were -0.806 and 0.233, respectively.

For the sequence CCTAGTTCGTCAAGGTCACACACGCTATAGGTAC, the PBM binding z-score in assay [1] was 4.36; in assay [2] it was 4.84; in assay [3] it was 4.77; in assay [4] it was 4.16; in assay [5] it was 4.74; in assay [6], 4.39. For the same sequence, the PBM binding z-score in assay [7] turned out to be 4.47; in assay [8], 6.91.

As for CCTAGCTGGCCAATCTGGGTCACTCAAGGCTTGA, the PBM binding z-score in assay [1] was 1.72; in assay [2] it was 0.659; in assay [3], 0.818; in assay [4], -0.0999; in assay [5] it was 0.716; in assay [6] it was 2.69. The values for the PBM binding z-score in assay [7] and in assay [8] were 0.234 and -0.441, respectively.

As to AGAATCAGGTTATTAAGATCAGGGAATTGCGGTC, the PBM binding z-score in assay [1] was found to be 0.785; in assay [2], 0.291; in assay [3] it was 0.541; in assay [4] it was 0.627; in assay [5], 0.596; in assay [6] it was 1.21. Also, the PBM binding z-score in assay [7] was found to be 0.84; in assay [8], 0.616.

With TAGCCTAGGTCAGATCGTGCCAGTATACGCTATA, the PBM binding z-score in assay [1] is 2.22; in assay [2] it was 2.83; in assay [3] it was 3.28; in assay [4], -0.193; in assay [5] it was 1.33; in assay [6], 2.46. In addition, the PBM binding z-score in assay [7] is 0.0586; in assay [8], -0.325.

Consider TGAATGAGGTTAAAGCTCAGGGAACGTGGCGTCG, for which the PBM binding z-score came out at 0.437 in assay [1]; 1.9 in assay [2]; 0.981 in assay [3]; 1.06 in assay [4]; 2.71 in assay [5]; 2.16 in assay [6]. Besides, the PBM binding z-score is 0.216 in assay [7] and 0.0356 in assay [8].

As to TCTAGTTGGTCAGAGGTCACACACTCGAAATGCG, the PBM binding z-score amounted to 4.5 in assay [1]; 6.07 in assay [2]; 5.24 in assay [3]; 1.92 in assay [4]; 6.47 in assay [5]; 3.99 in assay [6]. Moreover, the PBM binding z-score in assay [7] worked out at 2.52; in assay [8], 3.35.
